A number with no mark means an inactive call. Some of the results follow. The source made the active and inactive calls. Unless noted, no stated cut-off is given here; in the data, active means inhibition above about 33%; inactive means the rest.
How the values were obtained:
[1] = biological target: Nuclear receptor coactivator 3 (Homo sapiens) (UniProt Q9Y6Q9); experiment: NCOA3 GAL4-fusion reporter inhibition – cell-based, luminescence, quadruplicate, confirmation (AID 588792;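 active means mean inhibition over 43.08%, the solvent-only control mean plus 3 SD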;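 further: 0% = DMSO treated cells and 100% = gossypol at 36 µM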); conditions: HEK293 GAL4-SRC3 luciferase reporter, at 3.6 µM, hits give high values
[2] = tested on: transactivating tegument protein VP16 (Human herpesvirus 1), Gal4-VP16 luciferase reporter; experiment: repression of VP16-driven luciferase reporter – cell-based, luminescence, high throughput, counter-screen for SRC3 inhibitor project (AID 588794; in the data active means inhibition above about 30%); conditions: mammalian cells, at 3.6 µM, hits give high values
[3] = biological target: Nuclear receptor coactivator 1 (Homo sapiens) (UniProt Q15788); experiment: NCOA1 GAL4-fusion reporter inhibition – cell-based, luminescence, quadruplicate, confirmation (AID 588820;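 active means mean inhibition above 46.68%, the untreated control wells mean plus 3 SD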;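 further: 0% = DMSO wells and 100% = gossypol 36 µM treated wells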); conditions: HEK293 GAL4-SRC1 luciferase reporter, at 3.6 µM, hits give high values
[4] = repression of VP16-driven luciferase reporter – cell-based, luminescence, high throughput, counter-screen for SRC1 inhibitor project (AID 588824; in the data active means inhibition above about 25%); conditions: cell-based VP16 transactivation luciferase luminescence; at 3.6 µM; hits give high values
[5] = StAR promoter reporter inhibitors, counter-screen for LRH-1 inverse agonist project, cell-based, luminescence, high throughput (AID 651611; in the data active means inhibition above about 28%); conditions: StAR promoter luciferase reporter counterscreen, at 3.6 µM, hits give high values
[6] = biological target: Nuclear receptor subfamily 5 group A member 2 (Homo sapiens) (UniProt O00482); experiment: NR5A2 activity suppression in reporter cells – cell-based, luminescence, confirmation (AID 651613; in the data active means inhibition above about 42%;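 further: HEK293T cells co-transfected with LRH-1 and StAR promoter luciferase reporter; 0% = vehicle wells and 100% = parental cells lacking receptor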); conditions: cell-based LRH-1 luciferase reporter, inverse agonism; at 3.6 µM; hits give high values
[7] = biological target: Steroidogenic factor 1 (Homo sapiens) (UniProt Q13285); experiment: inverse agonism at SF1 nuclear receptor – cell-based, luminescence, high throughput, counter-screen for LRH-1 inverse agonist project (AID 651614; in the data active means inhibition above about 44%;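 further: cells cotransfected with StAR promoter reporter and SF1 expression vector; 0% = vehicle on cells with receptor and 100% = vehicle on cells lacking receptor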); conditions: cell-based SF1 luciferase reporter, at 3.6 µM, hits give high values
[8] = compounds suppressing VP16-driven luciferase signal – cell-based, luminescence, high throughput, counter-screen for LRH-1 inverse agonist project (AID 651615); conditions: Gal4-VP16 luciferase reporter cells, at 3.6 µM, hits give high values
[9] = tested on: transactivating tegument protein VP16 (Human herpesvirus 1); experiment: compounds suppressing VP16-driven luciferase signal – cell-based, luminescence, single concentration, counter-screen for SRC2 inhibitor project (AID 652007; in the data active means inhibition above about 36%); conditions: cell-based VP16 transactivation luciferase reporter, at 8.9 µM, hits give high values
[10] = biological target: Nuclear receptor coactivator 2 (Homo sapiens) (UniProt Q15596); experiment: inhibition of GAL4-SRC2 driven luciferase expression – cell-based, luminescence, HEK293, triplicate, confirmation (AID 652008;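 active means mean inhibition above 46.5%, the solvent-only control mean plus 3 SD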;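 further: 0% = DMSO-treated cells and 100% = Gossypol at 36 µM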); conditions: HEK293 GAL4-SRC2 luciferase reporter, at 8.9 µM, hits give high values
[11] = VP16-driven transactivation reporter suppression – cell-based, luminescence, HEK293, counter-screen for COUP-TFII antagonist project (AID 687007; in the data active means inhibition above about 13%); conditions: HEK293 Gal4-VP16 luciferase reporter, at 8.5 µM, hits give high values
[12] = biological target: COUP transcription factor 2 (Homo sapiens) (UniProt P24468); experiment: retest of COUP-TFII reporter suppressors – cell-based, luciferase reporter, HEK293, triplicate, confirmation (AID 687008;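 active means mean inhibition over three repeats above a set limit taken from the earlier primary screen, cut at about 38% in these data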;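 further: 100% = cells given the luciferase reporter alone without the COUP-TF2 vector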); conditions: HEK293 NGFI-A luciferase reporter, luminescence; at 8.5 µM; hits give high values

Steroidogenic factor 1 (Homo sapiens), sequence (Q13285 whole entry, looked up, the tested form may be a part): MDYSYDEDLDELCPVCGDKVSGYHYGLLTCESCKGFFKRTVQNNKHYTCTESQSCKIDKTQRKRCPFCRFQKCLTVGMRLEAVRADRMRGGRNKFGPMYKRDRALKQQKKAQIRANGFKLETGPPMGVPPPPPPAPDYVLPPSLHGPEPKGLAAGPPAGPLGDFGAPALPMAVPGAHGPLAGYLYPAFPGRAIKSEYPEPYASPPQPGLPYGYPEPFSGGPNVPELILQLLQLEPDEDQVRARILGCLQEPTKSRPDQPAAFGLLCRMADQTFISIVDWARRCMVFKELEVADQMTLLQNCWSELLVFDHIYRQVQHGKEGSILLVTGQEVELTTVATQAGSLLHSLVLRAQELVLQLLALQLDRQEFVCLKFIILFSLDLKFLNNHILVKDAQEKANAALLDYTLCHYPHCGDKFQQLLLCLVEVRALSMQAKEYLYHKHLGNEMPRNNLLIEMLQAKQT
Nuclear receptor coactivator 1 (Homo sapiens), sequence (Q15788 whole entry, looked up, the tested form may be a part): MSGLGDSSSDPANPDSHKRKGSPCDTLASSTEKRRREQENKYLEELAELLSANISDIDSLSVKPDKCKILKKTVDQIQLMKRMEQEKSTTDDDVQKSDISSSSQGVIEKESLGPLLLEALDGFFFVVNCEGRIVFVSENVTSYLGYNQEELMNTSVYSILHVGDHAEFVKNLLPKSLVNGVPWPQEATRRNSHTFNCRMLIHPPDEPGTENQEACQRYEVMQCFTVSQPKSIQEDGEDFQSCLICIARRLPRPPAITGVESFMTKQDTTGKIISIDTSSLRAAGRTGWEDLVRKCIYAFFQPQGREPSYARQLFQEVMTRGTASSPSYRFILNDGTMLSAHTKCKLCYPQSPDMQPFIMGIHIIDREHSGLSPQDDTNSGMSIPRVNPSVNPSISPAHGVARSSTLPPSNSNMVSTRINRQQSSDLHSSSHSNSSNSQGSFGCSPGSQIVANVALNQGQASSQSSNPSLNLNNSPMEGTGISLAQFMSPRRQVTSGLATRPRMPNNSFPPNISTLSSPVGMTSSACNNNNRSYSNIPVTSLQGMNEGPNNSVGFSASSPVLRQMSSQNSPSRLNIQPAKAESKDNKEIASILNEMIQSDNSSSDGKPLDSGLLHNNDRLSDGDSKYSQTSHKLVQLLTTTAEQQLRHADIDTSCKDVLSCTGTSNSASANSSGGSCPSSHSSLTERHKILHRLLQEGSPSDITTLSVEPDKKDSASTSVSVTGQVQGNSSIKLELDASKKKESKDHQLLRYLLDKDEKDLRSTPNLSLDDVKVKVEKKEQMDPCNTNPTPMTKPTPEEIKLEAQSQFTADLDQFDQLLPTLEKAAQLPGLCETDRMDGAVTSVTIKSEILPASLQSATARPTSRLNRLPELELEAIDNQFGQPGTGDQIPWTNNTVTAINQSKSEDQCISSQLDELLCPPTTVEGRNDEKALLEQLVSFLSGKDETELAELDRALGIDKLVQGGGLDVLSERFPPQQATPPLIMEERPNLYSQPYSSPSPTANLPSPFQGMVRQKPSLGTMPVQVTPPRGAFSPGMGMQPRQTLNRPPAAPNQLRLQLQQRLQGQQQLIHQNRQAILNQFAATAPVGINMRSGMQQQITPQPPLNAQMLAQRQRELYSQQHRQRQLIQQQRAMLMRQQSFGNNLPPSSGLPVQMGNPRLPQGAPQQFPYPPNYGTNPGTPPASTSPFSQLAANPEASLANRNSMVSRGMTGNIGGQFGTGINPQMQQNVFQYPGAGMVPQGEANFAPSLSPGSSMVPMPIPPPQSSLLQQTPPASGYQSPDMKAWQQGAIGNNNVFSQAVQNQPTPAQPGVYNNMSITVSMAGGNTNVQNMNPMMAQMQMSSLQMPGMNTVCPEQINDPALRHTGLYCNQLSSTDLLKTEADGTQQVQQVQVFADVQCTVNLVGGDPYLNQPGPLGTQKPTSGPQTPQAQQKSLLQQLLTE
Nuclear receptor coactivator 2 (Homo sapiens), sequence (Q15596 whole entry, looked up, the tested form may be a part): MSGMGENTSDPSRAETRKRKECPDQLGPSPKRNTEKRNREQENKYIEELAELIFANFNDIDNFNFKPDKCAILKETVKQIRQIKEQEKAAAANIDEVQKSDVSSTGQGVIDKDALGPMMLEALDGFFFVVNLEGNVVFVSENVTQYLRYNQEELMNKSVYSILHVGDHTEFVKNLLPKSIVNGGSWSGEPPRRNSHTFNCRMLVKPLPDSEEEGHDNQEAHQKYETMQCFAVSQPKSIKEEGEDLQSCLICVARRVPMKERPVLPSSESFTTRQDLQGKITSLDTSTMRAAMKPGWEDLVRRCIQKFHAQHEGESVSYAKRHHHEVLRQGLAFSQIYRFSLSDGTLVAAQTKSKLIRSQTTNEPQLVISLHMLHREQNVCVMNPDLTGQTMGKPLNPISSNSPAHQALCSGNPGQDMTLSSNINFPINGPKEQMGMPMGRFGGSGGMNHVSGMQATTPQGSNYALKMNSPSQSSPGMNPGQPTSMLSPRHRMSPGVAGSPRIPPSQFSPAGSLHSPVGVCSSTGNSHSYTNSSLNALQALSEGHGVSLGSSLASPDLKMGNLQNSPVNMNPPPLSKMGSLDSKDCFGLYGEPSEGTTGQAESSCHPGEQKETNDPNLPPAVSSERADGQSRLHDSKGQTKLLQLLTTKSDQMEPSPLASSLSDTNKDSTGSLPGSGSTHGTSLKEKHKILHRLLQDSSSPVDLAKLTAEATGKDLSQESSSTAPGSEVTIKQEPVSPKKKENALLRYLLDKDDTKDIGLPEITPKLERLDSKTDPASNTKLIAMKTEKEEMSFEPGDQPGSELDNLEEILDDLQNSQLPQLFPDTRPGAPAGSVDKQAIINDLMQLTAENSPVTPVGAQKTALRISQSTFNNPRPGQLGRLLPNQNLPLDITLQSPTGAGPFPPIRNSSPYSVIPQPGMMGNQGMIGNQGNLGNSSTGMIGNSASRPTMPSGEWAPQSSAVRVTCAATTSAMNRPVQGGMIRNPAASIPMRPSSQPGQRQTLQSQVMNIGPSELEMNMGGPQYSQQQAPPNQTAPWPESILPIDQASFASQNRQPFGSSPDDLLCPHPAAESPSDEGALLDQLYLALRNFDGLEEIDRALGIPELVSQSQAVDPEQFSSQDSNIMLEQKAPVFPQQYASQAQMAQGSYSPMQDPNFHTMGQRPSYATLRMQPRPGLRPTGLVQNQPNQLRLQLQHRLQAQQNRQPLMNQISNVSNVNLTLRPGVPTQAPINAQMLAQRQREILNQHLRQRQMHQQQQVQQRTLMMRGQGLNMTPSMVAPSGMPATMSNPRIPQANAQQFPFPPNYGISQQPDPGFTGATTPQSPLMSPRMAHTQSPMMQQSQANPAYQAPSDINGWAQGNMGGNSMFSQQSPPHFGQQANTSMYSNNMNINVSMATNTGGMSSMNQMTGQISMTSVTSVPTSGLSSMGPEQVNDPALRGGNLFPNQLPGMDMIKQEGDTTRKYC
Nuclear receptor coactivator 3 (Homo sapiens), sequence (Q9Y6Q9 whole entry, looked up, the tested form may be a part): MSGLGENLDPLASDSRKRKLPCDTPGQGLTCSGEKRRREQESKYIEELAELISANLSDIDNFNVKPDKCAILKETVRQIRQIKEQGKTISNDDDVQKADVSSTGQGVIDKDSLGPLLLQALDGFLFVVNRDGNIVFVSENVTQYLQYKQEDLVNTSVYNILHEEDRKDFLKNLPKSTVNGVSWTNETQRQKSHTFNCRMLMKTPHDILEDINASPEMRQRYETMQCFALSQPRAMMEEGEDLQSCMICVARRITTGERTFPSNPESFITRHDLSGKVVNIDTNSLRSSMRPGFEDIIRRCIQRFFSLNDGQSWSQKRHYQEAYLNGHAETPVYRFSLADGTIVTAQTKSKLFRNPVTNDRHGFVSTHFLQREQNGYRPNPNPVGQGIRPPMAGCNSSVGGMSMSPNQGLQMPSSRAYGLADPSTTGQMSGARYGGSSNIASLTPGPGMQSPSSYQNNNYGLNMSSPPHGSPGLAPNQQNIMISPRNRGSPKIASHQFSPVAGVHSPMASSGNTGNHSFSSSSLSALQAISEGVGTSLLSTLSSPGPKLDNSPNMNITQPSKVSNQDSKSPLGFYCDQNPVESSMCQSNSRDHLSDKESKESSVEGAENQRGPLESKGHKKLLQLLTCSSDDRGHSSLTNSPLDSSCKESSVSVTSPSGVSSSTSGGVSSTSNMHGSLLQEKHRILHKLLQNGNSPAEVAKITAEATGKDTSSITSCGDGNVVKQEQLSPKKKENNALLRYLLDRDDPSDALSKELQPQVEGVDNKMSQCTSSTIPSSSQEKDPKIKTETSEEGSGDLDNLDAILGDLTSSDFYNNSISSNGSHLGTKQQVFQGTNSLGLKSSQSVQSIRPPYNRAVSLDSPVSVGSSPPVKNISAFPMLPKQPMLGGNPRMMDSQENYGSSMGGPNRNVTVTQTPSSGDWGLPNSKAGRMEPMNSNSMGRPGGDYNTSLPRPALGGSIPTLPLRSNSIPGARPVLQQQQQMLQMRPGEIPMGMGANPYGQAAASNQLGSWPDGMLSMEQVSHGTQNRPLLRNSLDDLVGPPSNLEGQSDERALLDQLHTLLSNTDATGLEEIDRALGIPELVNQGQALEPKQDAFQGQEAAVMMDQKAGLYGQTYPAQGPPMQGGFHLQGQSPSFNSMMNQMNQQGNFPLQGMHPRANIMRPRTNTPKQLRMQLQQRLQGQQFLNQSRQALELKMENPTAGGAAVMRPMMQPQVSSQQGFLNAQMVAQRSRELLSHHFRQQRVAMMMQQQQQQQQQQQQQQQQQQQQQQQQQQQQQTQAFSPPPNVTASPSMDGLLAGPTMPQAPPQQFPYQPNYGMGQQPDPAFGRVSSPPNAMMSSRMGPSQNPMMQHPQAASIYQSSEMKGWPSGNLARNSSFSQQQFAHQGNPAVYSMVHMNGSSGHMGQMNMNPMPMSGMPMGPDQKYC

## Cc1ccc(-c2cc(-c3ccc(C)cc3)[n+](-c3ccccc3)c(-c3ccc(C)cc3)c2)cc1
[1]
  inhibition: 79.8% (active)
[2]
  inhibition: 82.6% (active)
[3]
  inhibition: 48.3% (active)
[4]
  inhibition: 80.6% (active)
[5]
  inhibition: 84.5% (active)
[6]
  inhibition: 111% (active)
[7]
  inhibition: 94.8% (active)
[8]
  inhibition: 95% (active)

## O=[N+]([O-])c1ccc(N2CCOCC2)c2c1no[n+]2[O-]
[1]
  inhibition: 82.4% (active)
[2]
  inhibition: 62.9% (active)
[3]
  inhibition: 23%
[4]
  inhibition: 62.2% (active)
[5]
  inhibition: 94.1% (active)
[6]
  inhibition: 101% (active)
[7]
  inhibition: 92.6% (active)
[8]
  inhibition: 70.7% (active)

## N#CC1c2ccccc2-n2nncc2CN1Cc1cc(Cl)cc(Cl)c1 (configuration not stated)
[1]
  inhibition: 92.8% (active)
[2]
  inhibition: 84.7% (active)
[3]
  inhibition: 79.7% (active)
[4]
  inhibition: 90.4% (active)
[5]
  inhibition: 90.5% (active)
[6]
  inhibition: 106% (active)
[7]
  inhibition: 94.1% (active)
[8]
  inhibition: 94.3% (active)
[9]
  inhibition: 82.2% (active)
[10]
  inhibition: 84.5% (active)

## CC12CCC3C(CCC4(O)CC(O)CCC34C=NO)C1(O)CCC2C1=COC(=O)C1 (configuration not stated)
[1]
  inhibition: 94.5% (active)
[2]
  inhibition: 84.4% (active)
[3]
  inhibition: 61.1% (active)
[4]
  inhibition: 82.2% (active)
[5]
  inhibition: 96.3% (active)
[6]
  inhibition: 110% (active)
[7]
  inhibition: 98.2% (active)
[8]
  inhibition: 89.2% (active)
[9]
  inhibition: 54.3% (active)
[10]
  inhibition: 29.4%

## COc1ccc(-[n+]2c(-c3ccccc3)cc(-c3ccc(C)cc3)cc2-c2ccccc2)cc1
[1]
  inhibition: 85.5% (active)
[2]
  inhibition: 87.3% (active)
[3]
  inhibition: 71.9% (active)
[4]
  inhibition: 88.3% (active)
[5]
  inhibition: 82.7% (active)
[6]
  inhibition: 111% (active)
[7]
  inhibition: 96.9% (active)
[8]
  inhibition: 98.2% (active)

## O=c1[nH]c2ccccc2n1C1CCN(C(c2ccccc2OC(F)(F)F)c2nnnn2-c2ccc3c(c2)OCCO3)CC1 (configuration not stated)
[1]
  inhibition: 27.6%
[2]
  inhibition: -1.84%
[3]
  inhibition: -23.1%
[4]
  inhibition: -0.24%
[5]
  inhibition: 61.8% (active)
[6]
  inhibition: 37.3%
[7]
  inhibition: 43.7% (active)
[8]
  inhibition: 39.8% (active)

## CC1CC(C)(O)CC(C(O)CC2CC(=O)NC(=O)C2)C1=O (configuration not stated)
[1]
  inhibition: 96.7% (active)
[2]
  inhibition: 95.7% (active)
[3]
  inhibition: 89.7% (active)
[4]
  inhibition: 94.9% (active)
[5]
  inhibition: 96.2% (active)
[6]
  inhibition: 110% (active)
[7]
  inhibition: 98.5% (active)
[8]
  inhibition: 98.1% (active)

## O=c1[nH]c2ccccc2n1C1CCN(C(c2cccc3ccccc23)c2nnnn2Cc2ccccc2)CC1 (configuration not stated)
[1]
  inhibition: 13.1%
[2]
  inhibition: 8.16%
[3]
  inhibition: -24.4%
[4]
  inhibition: -4.89%
[5]
  inhibition: 53.6% (active)
[6]
  inhibition: 18.9%
[7]
  inhibition: 28.4%
[8]
  inhibition: 9.13%

## CCN1/C(=C/C=C/C2=[N+](CC)c3ccccc3C2(C)C)C(C)(C)c2ccccc21
[1]
  inhibition: 97.1% (active)
[2]
  inhibition: 87.3% (active)
[3]
  inhibition: 51.5% (active)
[4]
  inhibition: 87.5% (active)
[5]
  inhibition: 86.7% (active)
[6]
  inhibition: 110% (active)
[7]
  inhibition: 96.1% (active)
[8]
  inhibition: 96.7% (active)

## CC(=O)OC1CC(OC2C(O)CC(OC3C(O)CC(OC4CCC5(C)C(CCC6C5CCC5(C)C(C7=CC(=O)OC7)C(O)CC65O)C4)OC3C)OC2C)OC(C)C1OC1OC(CO)C(O)C(O)C1O (configuration not stated)
[1]
  inhibition: 93.4% (active)
[2]
  inhibition: 79.7% (active)
[3]
  inhibition: 39.1%
[4]
  inhibition: 72.8% (active)
[5]
  inhibition: 97.7% (active)
[6]
  inhibition: 111% (active)
[7]
  inhibition: 99.3% (active)
[8]
  inhibition: 85.1% (active)
[9]
  inhibition: 61.8% (active)
[10]
  inhibition: 13.5%

## C[C@@H]1O[C@@H](O[C@H]2C[C@@H](O)[C@]3(CO)[C@@H]4C(CC[C@]3(O)C2)[C@@]2(O)CC[C@H](C3COC(=O)C3)[C@@]2(C)C[C@H]4O)[C@H](O)[C@H](O)[C@H]1O (some centres not stated)
[1]
  inhibition: 87.8% (active)
[2]
  inhibition: 47.1% (active)
[3]
  inhibition: 5.8%
[4]
  inhibition: 54.1% (active)
[5]
  inhibition: 92% (active)
[6]
  inhibition: 100% (active)
[7]
  inhibition: 85.2% (active)
[8]
  inhibition: 56.4% (active)

## COc1ccc(C[C@H]2NC[C@H](O)[C@H]2OC(C)=O)cc1
[1]
  inhibition: 98.9% (active)
[2]
  inhibition: 97.4% (active)
[3]
  inhibition: 96% (active)
[4]
  inhibition: 96.7% (active)
[5]
  inhibition: 94.4% (active)
[6]
  inhibition: 110% (active)
[7]
  inhibition: 97.7% (active)
[8]
  inhibition: 95.9% (active)
[9]
  inhibition: 79.2% (active)
[10]
  inhibition: 78.6% (active)

## COc1ccc(-c2cc(-c3ccccc3)[n+](C)c(-c3ccccc3)c2)cc1
[1]
  inhibition: 35.9%
[2]
  inhibition: 57.7% (active)
[3]
  inhibition: 34.3%
[4]
  inhibition: 51.3% (active)
[5]
  inhibition: 60.2% (active)
[6]
  inhibition: 96% (active)
[7]
  inhibition: 84.5% (active)
[8]
  inhibition: 77.1% (active)

## COC1C(O)C(C)OC(OC2CCC3(C=O)C(CCC4C3CCC3(C)C(C5=CC(=O)OC5)CCC43O)C2)C1O (configuration not stated)
[1]
  inhibition: 96.8% (active)
[2]
  inhibition: 89.2% (active)
[3]
  inhibition: 81.5% (active)
[4]
  inhibition: 88.7% (active)
[5]
  inhibition: 93.6% (active)
[6]
  inhibition: 110% (active)
[7]
  inhibition: 97.2% (active)
[8]
  inhibition: 93% (active)
[11]
  inhibition: 51% (active)
[12]
  inhibition: 76.3% (active)

— PubChem BioAssay
